Assay results from the supplement of paper PMC13380429.
A number with no mark means an inactive call.

System: Vero E6 infected with SARS-CoV-2
Experiment: inhibition of SARS-CoV-2 cytopathic effect; higher = more antiviral protection, active = above 15
Conditions: 48 h

SMILES | inhibition of SARS-CoV-2 cytopathic effect (1 nM) [%] | inhibition of SARS-CoV-2 cytopathic effect (8.33 nM) [%] | inhibition of SARS-CoV-2 cytopathic effect (100 nM) [%] | inhibition of SARS-CoV-2 cytopathic effect (833.33 nM) [%] | inhibition of SARS-CoV-2 cytopathic effect (10000 nM)
Clc1ccc(COC(Cn2ccnc2)c2ccc(Cl)cc2Cl)cc1 (stereo not given) [econazole] | 1.49 | 1.04 | 0.94 | 3.08 | -1.91%
Fc1ccc2c(CCNCc3cccc(OCC(F)(F)C(F)F)c3)c[nH]c2c1 [idalopirdine] | 2.26 | 0.96 | 0.82 | -0.82 | -3.37%
COC(=O)C1=C(C)NC(C)=C(C(=O)OC2CCCN(Cc3ccccc3)C2)C1c1cccc([N+](=O)[O-])c1 (stereo not given) [benidipine] | -0.65 | -0.51 | -1.47 | -0.97 | -3.67%
CCCCCN(C)CCC(O)(P(=O)(O)O)P(=O)(O)O [ibandronate] | 0.68 | 1.34 | 0.79 | -3.03 | -2.11%
C[C@H](N)C(=O)N[C@@]1(C(=O)O)C[C@@H](Sc2nnc[nH]2)[C@H]2[C@H](C(=O)O)[C@H]21 | -2.66 | -4.35 | -3.65 | -1.13 | 0.56%
CN(C)CCn1nnnc1SCC1=C(C(=O)O)N2C(=O)[C@@H](NC(=O)Cc3csc(N)n3)[C@H]2SC1 [cefotiam] | 1.69 | -0.06 | -0.67 | 1.14 | 0.56%
Cc1ccc(CNc2ncnc3ccc(-c4ccc(CO)o4)cc23)o1 | -1.31 | 0.26 | 0.15 | -0.45 | 1.88%
COc1ccc(-c2cc(=S)ss2)cc1 [anethole-trithione] | 1.7 | -0.29 | 1.29 | -1.2 | 2.76%
Cc1noc(C)c1-c1ccc(-c2cc(C(N)=O)c(NC(N)=O)s2)c(O[C@H]2CCNC2)c1 | 1.7 | 2.12 | 2.46 | -12.1 | 2.19%
O=C(O)CC(S)C(=O)O (stereo not given) [mercaptosuccinic-acid] | 0.69 | 3.36 | 4.14 | 3.72 | -0.09%
CC(=O)NCCC(=O)N[C@@H](Cc1c[nH]cn1)C(=O)O [N-acetylcarnosine] | 1.19 | 1.23 | -0.15 | -2.97 | 4.18%
CCN(CC)CCCCC1CCN(CC(=O)N2c3ccccc3C(=O)Nc3cccnc32)CC1 | -0.6 | 0.18 | -0.52 | -1.51 | -4.44%
O=C(CCCCCCC(=O)Nc1ccccc1)NO [vorinostat] | -0.07 | 0.67 | -0.77 | -5.85 | -23.6%
O=C(CCCN1CCC2(CC1)C(=O)NCN2c1ccccc1)c1ccc(F)cc1 [spiperone] | 1.92 | 1.62 | 0.95 | 9.61 | 81.1% (active)
COc1ccc(CCc2nc3cc(-c4c(C)noc4C)ccc3n2C[C@H](C)N2CCOCC2)cc1Cl | 0.67 | 1.61 | 0.26 | -1.13 | 5.31%
COc1cccc([C@H](O)C2CCN(CCc3ccc(F)cc3)CC2)c1OC [volinanserin] | -1.28 | -0.6 | -3.32 | -1.38 | -2.28%
CC(C)c1ccccc1S(=O)(=O)c1cc(N)c2ncccc2c1[N+](=O)[O-] | 1.33 | 1.24 | 0.12 | 5.82 | 9.31%
Cl/C=C\C[N+]12CN3CN(CN(C3)C1)C2 [1-((Z)-3-chloroallyl)-1,3,5,7-tetraazaadamantan-1-ium] | 0 | 0.47 | -0.23 | 2.67 | 5.36%
